Compounds without any hit were thinned out: in the full panel of roughly 83,000, 20% have a hit.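 Activity criterion: percent growth below 10, measured after cells in 96-well plates were exposed to a single compound concentration for 48 hours.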 Calls of active or inactive are those of the source.
The molecules below were run on SF-539 CNS (assay: NCI-60 one-dose screen, 48 h (100 = growth as untreated, 0 = no growth, -100 = all killed)). Settings: 10 µM.

Compound | growth
C=C/C(C)=C/C[C@]1(C)[C@H](C)[C@@H](OC(=O)CCC)[C@H](O)[C@@]23C(=C[C@H](OC)C[C@@H]12)[C@@H](OC(=O)CCC)O[C@H]3OC(C)=O | -74.4% (active)
Fc1ccc2[nH]cc(-c3nc(-c4ccsc4)cs3)c2c1 | 94% (inactive)
CN1CCc2c(sc3nc4n(-c5ccc(Cl)cc5)cnn4c(=O)c23)C1 | 106% (inactive)
O=C(CCCNC(=O)c1nc(-c2ccccc2)n(-c2ccccc2)n1)NO | 107% (inactive)
Nc1ccc(-c2cccs2)cc1NC(=O)c1ccc(CCCC(=O)Nc2ccc(C3CC3N)cc2)cc1 (centres undefined) | 77% (inactive)
CCOC(=O)c1sc2ncnc(Nc3ccc(NC(=O)Nc4ccc(Cl)cc4)cc3)c2c1C | -1.23% (active)
CCNc1nc(C(F)(F)F)nc2c1sc(=S)n2-c1ccccc1 | 101% (inactive)
COc1ccc([C@H]2[C@H](C(=O)Nc3cccnc3)c3ccccc3C(=O)N2c2ccccc2)cc1 | 114% (inactive)
O=C(CCCCNC(=O)c1nc(-c2ccccc2)n(-c2ccccc2)n1)NO | 65.1% (inactive)
COc1cc(CNC(=O)C2CSC3(C)c4ccccc4C(=O)N23)cc(OC)c1OC (centres undefined) | 98.2% (inactive)
COc1cc2c3c(n(C4CCNCC4)c(=O)c2cc1OC)-c1cc2c(cc1C3=O)OCO2 | -65.8% (active)
C[C@@H](O)[C@H]1C(=O)N2C(C(=O)O)=C(SC3CN[C@H](C(=O)N(C)C)C3)[C@H](C)[C@H]12 (some centres undefined) | 113% (inactive)
COc1cc2c3c(n([C@@H]4CCOC4)c(=O)c2cc1OC)-c1cc2c(cc1C3=O)OCO2 | -3.51% (active)
CCOC(=O)c1sc2ncnc(Nc3ccc4c(cnn4C(=O)Nc4ccc(C)c(Cl)c4)c3)c2c1C | 104% (inactive)
CN1C(C(=O)Nc2ccccn2)=C(O)c2sc(Cl)cc2S1(=O)=O | 117% (inactive)
CCCN1CN2C(=O)N3CN(CCC)CN4C(=S)N(C1)C2C34 (centres undefined) | 95.3% (inactive)
COc1ccc(-c2cc(-c3cc(OC)ccc3OC)nc(N)c2C#N)cc1 | 57.8% (inactive)
c1cncc(-c2csc(-c3c[nH]c4ccccc34)n2)c1 | 84.9% (inactive)
c1cnc2[nH]cc(-c3nc(-c4ccsc4)cs3)c2c1 | 93.7% (inactive)
COc1ccc(-c2nn(-c3cccc(Cl)c3)cc2C=C(C#N)C#N)cc1 | 2.34% (active)
CCOC(=O)c1sc2ncnc(Nc3ccc4c(cnn4C(=O)Nc4ccccc4)c3)c2c1C | 19.2% (inactive)
CCCCCC(=O)O[C@]1(C(C)=O)CCC2C3CCC4=CC(=O)CC[C@]4(C)C3CC[C@@]21C (some centres undefined) | 74.8% (inactive)
CCn1cc(CNc2ccc(C(=O)Nc3ccc4ccccc4c3)cc2)c(C)n1 | 83.3% (inactive)
O=c1[nH]c(=O)n(C2C[C@H](O)[C@@H](CO)O2)cc1C(F)(F)F (some centres undefined) | 112% (inactive)
